About 7,900 targets were measured; listed, in parts, are those with a hit and a random draw of the rest. About 0.6% of all pairs of compound and target were hits.
Columns and labels:
Test in all cases: log2 fold change, soluble protein after heating vs DMSO (PISA); higher = thermal stabilisation; K562 cells, 10 uM, 30 min; active = over 0.2 and 3.5 SD of the protein, either way, in both replicates (recomputed)
bafetinib = compound: Cc1ccc(NC(=O)c2ccc(CN3CC[C@H](N(C)C)C3)c(C(F)(F)F)c2)cc1Nc1nccc(-c2cncnc2)n1 [bafetinib]
Outline: (§1)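 For each measurement, 10 μM compound was applied for 30 min to K562 cells at 2×10^6 cells/mL. Aliquots were heated for 3 min across 48°C-58°C, pooled, and extracted in PBS with 0.5% NP-40 at 4°C; the supernatant after 21,000xg for 90 min was soluble protein. This was quantified by TMTpro 16plex LC-MS/MS with channel sums equalised, and thermal stability was reported relative to control samples from duplicates, on a log2 fold-change scale.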

[1] = compound: Cc1cccc(CC(=O)N2CCc3c2ccc(-c2cn(C)c4ncnc(N)c24)c3F)n1
Outline: as §1

nilotinib = compound: Cc1cn(-c2cc(NC(=O)c3ccc(C)c(Nc4nccc(-c5cccnc5)n4)c3)cc(C(F)(F)F)c2)cn1 [nilotinib]
Outline: as §1

[2] = compound: Cc1nc(Nc2n[nH]c3c2CN(C(=O)N[C@H](CN(C)C)c2ccccc2)C3(C)C)c2sccc2n1
Outline: as §1

dasatinib = compound: Cc1nc(Nc2ncc(C(=O)Nc3c(C)cccc3Cl)s2)cc(N2CCN(CCO)CC2)n1 [dasatinib]
Outline: as §1

[3] = compound: Cc1ncc(-c2ccnc(Nc3ccc(S(C)(=O)=O)cc3)n2)n1C(C)C
Outline: as §1

[4] = compound: Cn1cc(-c2ccc3c(c2)CCN3C(=O)Cc2cccc(C(F)(F)F)c2)c2c(N)ncnc21
Outline: as §1

[5] = compound: Cn1cc(-c2ccc3nnc(C(F)(F)c4ccc5ncccc5c4)n3n2)cn1
Outline: as §1

tipifarnib = compound: Cn1cncc1[C@@](N)(c1ccc(Cl)cc1)c1ccc2c(c1)c(-c1cccc(Cl)c1)cc(=O)n2C [tipifarnib]
Outline: as §1

mubritinib = compound: FC(F)(F)c1ccc(/C=C/c2nc(COc3ccc(CCCCn4ccnn4)cc3)co2)cc1 [mubritinib]
Outline: as §1

[6] = compound: NC(=O)Nc1cc(-c2cccc(F)c2)sc1C(=O)N[C@H]1CCCNC1
Outline: as §1

[7] = compound: NC(=O)c1cnc(N[C@@H]2CCCC[C@@H]2N)nc1Nc1cccc(-n2nccn2)c1
Outline: as §1

[8] = compound: NC1(c2ccc(-c3nc4ccn5c(=O)[nH]nc5c4cc3-c3ccccc3)cc2)CCC1
Outline: as §1

[9] = compound: NCC(=O)Nc1ccc(-n2nc(C(F)(F)F)cc2-c2ccc3c(ccc4ccccc43)c2)cc1
Outline: as §1

entinostat = compound: Nc1ccccc1NC(=O)c1ccc(CNC(=O)OCc2cccnc2)cc1 [entinostat]
Outline: as §1

vorinostat = compound: O=C(CCCCCCC(=O)Nc1ccccc1)NO [vorinostat]
Outline: as §1

citarinostat = compound: O=C(CCCCCCNC(=O)c1cnc(N(c2ccccc2)c2ccccc2Cl)nc1)NO [citarinostat]
Outline: as §1

silmitasertib = compound: O=C(O)c1ccc2c(c1)nc(Nc1cccc(Cl)c1)c1ccncc12 [silmitasertib]
Outline: as §1

[10] = compound: O=C1NC(=O)C(c2cnc3ccccn23)=C1c1cn2c3c(cc(F)cc13)CN(C(=O)N1CCCCC1)CC2
Outline: as §1

[11] = compound: c1cc(OCCN2CCCCC2)cc(-c2n[nH]c3ccc(-c4nnc[nH]4)cc23)c1
Outline: as §1

Measured: log2 fold change

DDB1 (UniProt Q16531)
UniProt Q16531, sequence (Q16531 whole entry, looked up): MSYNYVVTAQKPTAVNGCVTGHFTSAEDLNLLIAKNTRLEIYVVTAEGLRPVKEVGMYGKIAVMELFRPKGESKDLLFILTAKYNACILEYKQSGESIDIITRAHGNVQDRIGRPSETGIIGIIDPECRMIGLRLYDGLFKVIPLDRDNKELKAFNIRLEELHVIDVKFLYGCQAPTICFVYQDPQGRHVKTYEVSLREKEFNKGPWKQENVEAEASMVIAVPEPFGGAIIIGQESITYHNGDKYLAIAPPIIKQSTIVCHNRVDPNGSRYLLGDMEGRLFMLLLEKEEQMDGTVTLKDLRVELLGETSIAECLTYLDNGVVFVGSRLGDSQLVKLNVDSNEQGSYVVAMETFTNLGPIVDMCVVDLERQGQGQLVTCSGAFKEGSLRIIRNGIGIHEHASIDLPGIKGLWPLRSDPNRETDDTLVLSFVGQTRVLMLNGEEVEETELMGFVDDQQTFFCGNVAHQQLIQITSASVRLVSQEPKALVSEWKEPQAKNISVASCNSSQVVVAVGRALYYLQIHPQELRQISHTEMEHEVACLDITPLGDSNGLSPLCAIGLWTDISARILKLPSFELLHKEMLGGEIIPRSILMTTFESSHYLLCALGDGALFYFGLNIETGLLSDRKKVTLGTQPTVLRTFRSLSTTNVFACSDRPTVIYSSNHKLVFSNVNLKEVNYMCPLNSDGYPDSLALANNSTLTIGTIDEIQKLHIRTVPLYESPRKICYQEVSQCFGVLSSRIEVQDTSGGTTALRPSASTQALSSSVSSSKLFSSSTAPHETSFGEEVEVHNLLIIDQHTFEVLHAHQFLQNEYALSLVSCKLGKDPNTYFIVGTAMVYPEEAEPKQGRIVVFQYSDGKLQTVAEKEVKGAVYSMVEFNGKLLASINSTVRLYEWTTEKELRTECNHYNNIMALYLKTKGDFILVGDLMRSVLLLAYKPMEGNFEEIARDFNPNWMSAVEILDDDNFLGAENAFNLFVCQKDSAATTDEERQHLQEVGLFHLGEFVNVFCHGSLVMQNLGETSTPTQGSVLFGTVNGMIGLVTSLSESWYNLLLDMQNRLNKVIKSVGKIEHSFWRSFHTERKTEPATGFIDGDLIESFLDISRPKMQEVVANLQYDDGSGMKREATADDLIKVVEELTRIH
inactive: bafetinib -0.019 | [1] -0.025 | nilotinib -0.004 | [2] 0.027 | dasatinib 0.046 | [3] -0.016 | [4] 0.011 | [5] -0.001 | tipifarnib -0.014 | mubritinib 0.023 | [6] 0.027 | [7] -0.025 | [8] -0.024 | [9] -0.004 | entinostat -0.022 | vorinostat -0.021 | citarinostat 0.02 | silmitasertib -0.002 | [10] -0.018 | [11] -0.03

CTSV (UniProt O60911)
UniProt O60911, sequence (O60911 whole entry, looked up): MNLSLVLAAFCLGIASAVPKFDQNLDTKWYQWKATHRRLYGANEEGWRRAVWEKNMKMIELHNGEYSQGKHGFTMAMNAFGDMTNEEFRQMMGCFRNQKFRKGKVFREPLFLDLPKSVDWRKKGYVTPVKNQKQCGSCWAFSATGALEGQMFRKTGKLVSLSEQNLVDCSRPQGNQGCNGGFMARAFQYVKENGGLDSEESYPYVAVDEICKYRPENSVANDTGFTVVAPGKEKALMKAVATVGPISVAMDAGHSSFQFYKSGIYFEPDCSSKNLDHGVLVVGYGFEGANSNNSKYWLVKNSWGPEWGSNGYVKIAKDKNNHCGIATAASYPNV
inactive: [1] -0.24 | nilotinib 0.036 | [2] 0.142 | dasatinib 0.061 | [3] -0.056 | [4] 0.016 | [5] -0.002 | tipifarnib 0.026 | mubritinib -0.009 | [6] 0 | [7] -0.066 | [8] -0.296 | [9] -0.052 | entinostat -0.063 | vorinostat -0.029 | citarinostat -0.008 | silmitasertib 0.027 | [10] -0.105 | [11] 0.165
active: bafetinib -0.696

FAM118A (UniProt Q9NWS6)
UniProt Q9NWS6, sequence (Q9NWS6 whole entry, looked up): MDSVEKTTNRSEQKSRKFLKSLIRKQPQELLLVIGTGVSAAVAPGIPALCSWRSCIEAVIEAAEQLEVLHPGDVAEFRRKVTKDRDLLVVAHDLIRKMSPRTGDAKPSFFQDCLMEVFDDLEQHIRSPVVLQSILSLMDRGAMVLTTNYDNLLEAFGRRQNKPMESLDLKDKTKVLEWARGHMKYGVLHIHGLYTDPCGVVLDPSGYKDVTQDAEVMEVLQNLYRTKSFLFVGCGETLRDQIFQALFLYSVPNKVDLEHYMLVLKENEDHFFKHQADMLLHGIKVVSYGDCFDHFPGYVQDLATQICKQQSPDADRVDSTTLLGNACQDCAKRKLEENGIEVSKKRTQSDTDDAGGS
inactive: bafetinib -0.076 | [1] 0 | nilotinib -0.092 | [2] -0.216 | dasatinib -0.314 | [3] -0.039 | [4] -0.019 | [5] 0.135 | tipifarnib -0.128 | mubritinib 0.043 | [6] 0.052 | [7] -0.129 | [8] -0.351 | [9] 0.015 | entinostat 0.149 | vorinostat 0.054 | citarinostat -0.289 | silmitasertib 0.166 | [10] -0.088 | [11] 0.322

E2F4 (UniProt Q16254)
UniProt Q16254, sequence (Q16254 whole entry, looked up): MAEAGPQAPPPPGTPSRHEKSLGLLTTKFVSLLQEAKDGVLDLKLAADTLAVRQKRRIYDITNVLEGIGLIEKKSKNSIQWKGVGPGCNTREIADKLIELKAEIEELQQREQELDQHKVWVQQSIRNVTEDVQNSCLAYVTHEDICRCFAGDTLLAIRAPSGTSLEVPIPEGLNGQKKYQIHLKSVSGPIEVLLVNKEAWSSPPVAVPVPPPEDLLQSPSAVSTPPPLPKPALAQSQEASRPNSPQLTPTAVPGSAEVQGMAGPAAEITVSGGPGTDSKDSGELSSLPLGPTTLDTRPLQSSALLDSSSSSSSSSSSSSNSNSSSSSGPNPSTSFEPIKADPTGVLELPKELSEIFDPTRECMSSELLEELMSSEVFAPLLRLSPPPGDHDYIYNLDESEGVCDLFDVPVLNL
inactive: bafetinib -0.053 | [1] -0.026 | nilotinib -0.016 | [2] -0.141 | dasatinib -0.095 | [3] 0.012 | [4] -0.007 | [5] -0.006 | tipifarnib -0.009 | mubritinib 0.01 | [6] 0.004 | [7] -0.052 | [8] -0.105 | [9] -0.032 | entinostat 0.016 | vorinostat -0.052 | citarinostat 0.067 | silmitasertib 0.001 | [10] 0.015 | [11] 0.005

DENND10 (UniProt Q8TCE6)
UniProt Q8TCE6, sequence (Q8TCE6 whole entry, looked up): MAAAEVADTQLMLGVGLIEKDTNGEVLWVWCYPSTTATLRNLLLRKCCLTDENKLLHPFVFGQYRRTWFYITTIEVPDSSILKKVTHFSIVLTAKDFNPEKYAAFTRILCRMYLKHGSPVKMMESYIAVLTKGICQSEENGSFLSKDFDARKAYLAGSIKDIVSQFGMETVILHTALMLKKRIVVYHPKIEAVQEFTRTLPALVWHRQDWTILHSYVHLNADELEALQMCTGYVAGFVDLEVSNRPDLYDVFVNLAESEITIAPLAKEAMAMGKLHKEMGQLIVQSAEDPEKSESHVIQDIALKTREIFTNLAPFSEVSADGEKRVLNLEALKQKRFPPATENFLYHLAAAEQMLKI
inactive: bafetinib 0.033 | nilotinib -0.266 | [2] -0.032 | dasatinib -0.129 | [3] -0.353 | [4] -0.131 | [5] -0.064 | tipifarnib 0.034 | mubritinib 0.077 | [6] 0.018 | [7] 0 | [8] -0.089 | [9] -0.069 | entinostat -0.076 | citarinostat 0.07 | silmitasertib 0.037 | [10] 0.073 | [11] 0.054

DERPC (UniProt P0CG12)
UniProt P0CG12, sequence (P0CG12 whole entry, looked up): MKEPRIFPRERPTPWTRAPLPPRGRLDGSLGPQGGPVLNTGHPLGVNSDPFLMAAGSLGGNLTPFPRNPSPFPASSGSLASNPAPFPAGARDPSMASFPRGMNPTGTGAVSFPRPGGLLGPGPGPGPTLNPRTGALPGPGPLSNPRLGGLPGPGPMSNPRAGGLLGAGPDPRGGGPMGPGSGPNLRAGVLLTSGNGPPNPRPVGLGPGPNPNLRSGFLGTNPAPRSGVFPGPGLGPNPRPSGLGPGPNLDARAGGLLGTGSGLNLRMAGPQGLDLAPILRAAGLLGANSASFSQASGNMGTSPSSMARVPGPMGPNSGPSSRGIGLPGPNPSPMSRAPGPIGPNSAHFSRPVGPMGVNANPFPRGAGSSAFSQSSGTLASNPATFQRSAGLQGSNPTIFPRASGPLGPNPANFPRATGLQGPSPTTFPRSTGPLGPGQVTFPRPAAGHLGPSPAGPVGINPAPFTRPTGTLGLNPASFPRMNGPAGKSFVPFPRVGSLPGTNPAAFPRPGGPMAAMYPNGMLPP
inactive: bafetinib -0.06 | [1] -0.193 | nilotinib 0.044 | [2] -0.04 | dasatinib 0.227 | [3] -0.126 | [5] 0.245 | mubritinib 0.049 | [8] 0.008 | [9] -0.16 | vorinostat -0.042 | citarinostat -0.049 | silmitasertib -0.024 | [11] -0.045

DNAH10 (UniProt Q8IVF4)
inactive: bafetinib 0.062 | [1] -0.052 | nilotinib -0.092 | [2] 0.037 | dasatinib 0.093 | [3] 0.043 | [4] 0.102 | mubritinib 0.154 | [6] 0.057 | [8] -0.045 | [9] 0.026 | entinostat -0.041 | vorinostat 0.083 | citarinostat 0.242 | silmitasertib -0.101 | [10] -0.102 | [11] 0.172

CYP24A1 (UniProt Q07973)
UniProt Q07973, sequence (Q07973 whole entry, looked up): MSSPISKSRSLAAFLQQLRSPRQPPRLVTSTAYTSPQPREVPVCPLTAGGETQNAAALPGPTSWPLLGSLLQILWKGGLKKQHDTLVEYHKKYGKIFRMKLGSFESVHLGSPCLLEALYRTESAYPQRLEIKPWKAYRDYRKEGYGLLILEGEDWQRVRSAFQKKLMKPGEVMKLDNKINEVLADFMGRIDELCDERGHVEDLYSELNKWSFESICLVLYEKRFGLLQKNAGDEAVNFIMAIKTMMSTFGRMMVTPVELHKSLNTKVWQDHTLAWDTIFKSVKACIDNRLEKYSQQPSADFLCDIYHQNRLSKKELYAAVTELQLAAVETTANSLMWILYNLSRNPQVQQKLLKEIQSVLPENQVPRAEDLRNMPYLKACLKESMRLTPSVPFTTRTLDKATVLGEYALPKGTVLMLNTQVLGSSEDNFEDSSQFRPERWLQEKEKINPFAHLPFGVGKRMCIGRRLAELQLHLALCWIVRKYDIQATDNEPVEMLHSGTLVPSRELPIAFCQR
inactive: bafetinib 0.373 | [1] -0.049 | nilotinib 0.01 | [2] 0.167 | dasatinib 0.184 | [3] -0.105 | [5] -0.057 | tipifarnib 0.101 | mubritinib -0.074 | [7] 0.045 | [8] 0.43 | [9] 0.21 | vorinostat 0.067 | citarinostat -0.002 | silmitasertib 0.099 | [11] 0.109

DNAH5 (UniProt Q8TE73)
inactive: bafetinib -0.065 | [1] -0.084 | nilotinib -0.006 | [2] 0.015 | dasatinib 0.085 | [3] -0.015 | [4] 0 | [5] -0.06 | tipifarnib 0.267 | mubritinib 0.032 | [6] -0.029 | [8] -0.077 | [9] 0.016 | entinostat -0.037 | vorinostat -0.103 | citarinostat 0.047 | silmitasertib 0.001 | [10] 0.014 | [11] 0.029
